{"source": "the supplement of paper PMC12297408", "test_system": "Plasmodium falciparum NF54/iGP1_RE9H ulg8 stage V gametocytes", "test": "gametocyte viability (luciferase signal relative to DMSO control) (% of DMSO control); higher = less gametocytocidal activity, active = 50 or less", "settings": "exposure time: 72 h", "summary_of_the_method": "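NF54/iGP1_RE9Hulg8 stage V gametocytes (day 12; ~2.5% gametocytemia, 3% hematocrit) were incubated with compounds at 10 µM or 1 µM final, in one well each, for 72 h at 37 °C in medium with 0.5% Albumax II. Luminescence after D-luciferin addition was read on an IVIS Lumina II. Viability refers to the mean of plate DMSO vehicle wells.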", "note": "Counter-ions that a name gives are not always drawn. In all, about 1,300 compounds went through this assay and about 40 (3%) showed activity. This excerpt belongs to a sample that is enriched for actives. Unmarked numbers belong to inactive results."}
{"smiles": "COc1cccc(OC)c1C(=O)N[C@@H]1C(=O)N2[C@@H]1SC(C)(C)[C@@H]2C(=O)O", "note": "[Methicillin sodium]", "values": [{"measurement": "gametocyte viability", "setting": "concentration: 1 µM", "value": 83.4}, {"measurement": "gametocyte viability", "setting": "concentration: 10 µM", "value": 83.1}]}
{"smiles": "CC(C)CN(C[C@@H](O)[C@H](Cc1ccccc1)NC(=O)O[C@H]1CO[C@H]2OCC[C@H]21)S(=O)(=O)c1ccc(N)cc1", "note": "[Darunavir]", "values": [{"measurement": "gametocyte viability", "setting": "concentration: 1 µM", "value": 82.6}, {"measurement": "gametocyte viability", "setting": "concentration: 10 µM", "value": 81.5}]}
{"smiles": "Clc1ccc(Nc2nnc(Cc3ccncc3)c3ccccc23)cc1", "note": "[Vatalanib]", "values": [{"measurement": "gametocyte viability", "setting": "concentration: 1 µM", "value": 89.2}, {"measurement": "gametocyte viability", "setting": "concentration: 10 µM", "value": 69.1}]}
{"smiles": "CC(=O)OCC(=O)[C@@]12OC3(CCCC3)O[C@@H]1C[C@H]1[C@@H]3CCC4=CC(=O)C=C[C@]4(C)[C@@]3(F)[C@@H](O)C[C@@]12C", "note": "[Amcinonide]", "values": [{"measurement": "gametocyte viability", "setting": "concentration: 1 µM", "value": 93.1}, {"measurement": "gametocyte viability", "setting": "concentration: 10 µM", "value": 92.1}]}
{"smiles": "CCC(=O)[C@@]1(C)[C@H](C)C[C@H]2[C@@H]3CCC4=CC(=O)C=C[C@]4(C)[C@H]3[C@@H](O)C[C@@]21C", "note": "[Rimexolone]", "values": [{"measurement": "gametocyte viability", "setting": "concentration: 1 µM", "value": 89.4}, {"measurement": "gametocyte viability", "setting": "concentration: 10 µM", "value": 85.3}]}
{"smiles": "CCOC(=O)C1=C(COCCN)NC(C)=C(C(=O)OC)C1c1ccccc1Cl", "note": "(configuration not stated) [Amlodipine]", "values": [{"measurement": "gametocyte viability", "setting": "concentration: 1 µM", "value": 82.2}, {"measurement": "gametocyte viability", "setting": "concentration: 10 µM", "value": 63.1}]}
{"smiles": "Cc1cc(C(C)(C)C)c(O)c(C)c1CC1=NCCN1", "note": "[Oxymetazoline hydrochloride]", "values": [{"measurement": "gametocyte viability", "setting": "concentration: 1 µM", "value": 89.6}, {"measurement": "gametocyte viability", "setting": "concentration: 10 µM", "value": 90.7}]}
{"smiles": "CCC(C)(C)C(=O)O[C@H]1C[C@@H](C)C=C2C=C[C@H](C)[C@H](CC[C@@H]3C[C@@H](O)CC(=O)O3)[C@H]21", "note": "[Simvastatin]", "values": [{"measurement": "gametocyte viability", "setting": "concentration: 1 µM", "value": 80.4}, {"measurement": "gametocyte viability", "setting": "concentration: 10 µM", "value": 85.5}]}
{"smiles": "Cc1scc2c1N(C(=O)CN1CCN(C)CC1)c1ccccc1NC2=O", "note": "[Telenzepine dihydrochloride]", "values": [{"measurement": "gametocyte viability", "setting": "concentration: 1 µM", "value": 97.8}, {"measurement": "gametocyte viability", "setting": "concentration: 10 µM", "value": 96.3}]}
{"smiles": "Cc1cc(C(=O)NNCc2ccccc2)no1", "note": "[Isocarboxazid]", "values": [{"measurement": "gametocyte viability", "setting": "concentration: 1 µM", "value": 98.7}, {"measurement": "gametocyte viability", "setting": "concentration: 10 µM", "value": 85}]}
{"smiles": "NCCc1cc[nH]n1", "note": "[Betazole hydrochloride]", "values": [{"measurement": "gametocyte viability", "setting": "concentration: 1 µM", "value": 94.2}, {"measurement": "gametocyte viability", "setting": "concentration: 10 µM", "value": 94.2}]}
{"smiles": "CC(C)NC[C@@H](O)COc1cccc2ccccc12", "note": "[(R)-Propranolol hydrochloride]", "values": [{"measurement": "gametocyte viability", "setting": "concentration: 1 µM", "value": 93.4}, {"measurement": "gametocyte viability", "setting": "concentration: 10 µM", "value": 89}]}
{"smiles": "CCOC(=O)[C@H](CCc1ccccc1)N[C@@H](C)C(=O)N1CCC[C@H]1C(=O)O", "note": "[Enalapril maleate]", "values": [{"measurement": "gametocyte viability", "setting": "concentration: 1 µM", "value": 81.9}, {"measurement": "gametocyte viability", "setting": "concentration: 10 µM", "value": 86.7}]}
{"smiles": "CC(C)NC(=N)NC(=N)Nc1ccc(Cl)cc1", "note": "[Proguanil hydrochloride]", "values": [{"measurement": "gametocyte viability", "setting": "concentration: 1 µM", "value": 100}, {"measurement": "gametocyte viability", "setting": "concentration: 10 µM", "value": 106}]}
{"smiles": "CCCNCC(O)COc1ccccc1C(=O)CCc1ccccc1", "note": "(configuration not stated) [Propafenone hydrochloride]", "values": [{"measurement": "gametocyte viability", "setting": "concentration: 1 µM", "value": 81.6}, {"measurement": "gametocyte viability", "setting": "concentration: 10 µM", "value": 75.7}]}
{"smiles": "Clc1ccccc1CN1CCc2sccc2C1", "note": "[Ticlopidine hydrochloride]", "values": [{"measurement": "gametocyte viability", "setting": "concentration: 1 µM", "value": 96}, {"measurement": "gametocyte viability", "setting": "concentration: 10 µM", "value": 93.2}]}
{"smiles": "CCSc1ccc2c(c1)N(CCCN1CCN(C)CC1)c1ccccc1S2", "note": "[Thiethylperazine dimalate]", "values": [{"measurement": "gametocyte viability", "setting": "concentration: 1 µM", "value": 83.3}, {"measurement": "gametocyte viability", "setting": "concentration: 10 µM", "value": "32.4 (active)"}]}
{"smiles": "CC=C(C)C(=O)OC1C(OC(C)=O)C2(CO)C(O)CC3(C)C(=CCC4C5(C)CCC(OC6OC(C(=O)O)C(OC7OC(CO)C(O)C(O)C7O)C(O)C6OC6OC(CO)C(O)C(O)C6O)C(C)(CO)C5CCC43C)C2CC1(C)C", "note": "(stereo not drawn) [Beta-Escin]", "values": [{"measurement": "gametocyte viability", "setting": "concentration: 1 µM", "value": 90.1}, {"measurement": "gametocyte viability", "setting": "concentration: 10 µM", "value": 93.2}]}
{"smiles": "COc1cc(NC(C)CCCN)c2ncccc2c1", "note": "(stereo not drawn) [Primaquine diphosphate]", "values": [{"measurement": "gametocyte viability", "setting": "concentration: 1 µM", "value": 83.1}, {"measurement": "gametocyte viability", "setting": "concentration: 10 µM", "value": "35.1 (active)"}]}
{"smiles": "C[C@]12CCC(=O)C=C1C=C[C@@H]1[C@@H]2CC[C@@]2(C)[C@H]1CC[C@@]21CCC(=O)O1", "note": "[Canrenone]", "values": [{"measurement": "gametocyte viability", "setting": "concentration: 1 µM", "value": 80}, {"measurement": "gametocyte viability", "setting": "concentration: 10 µM", "value": 83.7}]}
{"smiles": "CCCOc1ccc(C(=O)OCCN(CC)CC)cc1N", "note": "[Proparacaine hydrochloride]", "values": [{"measurement": "gametocyte viability", "setting": "concentration: 1 µM", "value": 98.5}, {"measurement": "gametocyte viability", "setting": "concentration: 10 µM", "value": 105}]}
{"smiles": "COC1=CC(=O)C[C@@H](C)[C@]12Oc1c(Cl)c(OC)cc(OC)c1C2=O", "note": "[Griseofulvin]", "values": [{"measurement": "gametocyte viability", "setting": "concentration: 1 µM", "value": 89.3}, {"measurement": "gametocyte viability", "setting": "concentration: 10 µM", "value": 84.6}]}
{"smiles": "Cc1ccc(C)c(OCCCC(C)(C)C(=O)O)c1", "note": "[Gemfibrozil]", "values": [{"measurement": "gametocyte viability", "setting": "concentration: 1 µM", "value": 86.7}, {"measurement": "gametocyte viability", "setting": "concentration: 10 µM", "value": 88.3}]}
{"smiles": "CCCc1nc(C)c2c(=O)nc(-c3cc(S(=O)(=O)N4CCN(CC)CC4)ccc3OCC)[nH]n12", "note": "[Vardenafil]", "values": [{"measurement": "gametocyte viability", "setting": "concentration: 1 µM", "value": 70.1}, {"measurement": "gametocyte viability", "setting": "concentration: 10 µM", "value": "43.9 (active)"}]}
{"smiles": "CCCc1nc2c(C)cc(-c3nc4ccccc4n3C)cc2n1Cc1ccc(-c2ccccc2C(=O)O)cc1", "note": "[Telmisartan]", "values": [{"measurement": "gametocyte viability", "setting": "concentration: 1 µM", "value": 80}, {"measurement": "gametocyte viability", "setting": "concentration: 10 µM", "value": 88.2}]}
{"smiles": "CCCc1cc(C(N)=S)ccn1", "note": "[Prothionamide]", "values": [{"measurement": "gametocyte viability", "setting": "concentration: 1 µM", "value": 93.7}, {"measurement": "gametocyte viability", "setting": "concentration: 10 µM", "value": 95.2}]}
